The source made the active and inactive calls. Cut-off read from the data, not from the text of the source, unless noted: active = inhibition above about 80%; inactive = the rest.
Tests used:
[1] = LFS_MB_P medulloblastoma growth inhibition, cell-based, chromothripsis tumors, cisplatin or BGB combos (AID 1671449); details: LFS_MB_P medulloblastoma cells;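 note: cells exposed for 96 hours; 0% = vehicle DMSO and 100% = killing by high DMSO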
[2] = HDN33 neuroblastoma growth inhibition, cell-based, chromothripsis tumors, cisplatin or BGB combos (AID 1671450); details: HDN33 neuroblastoma cells, stronger effect = higher value;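 note: cells exposed to compound for four days; 0% = vehicle DMSO and 100% = cell killing by high DMSO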
[3] = ICB984 medulloblastoma cell growth inhibition, synergistic combos for chromothripsis tumors, cisplatin or BGB combos (AID 1671451; call rule not given here;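 note: cells exposed for 96 hours before readout; 0% = vehicle DMSO and 100% = killing by high DMSO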); details: ICB984 medulloblastoma cells, drug combinations, stronger effect = higher value
[4] = LFS_MB_1R medulloblastoma cell growth inhibition, synergistic combos for chromothripsis tumors, cisplatin or BGB combos (AID 1671452); details: LFS_MB_1R medulloblastoma cells, stronger effect = higher value;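 note: cells exposed for 96 hours before readout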
[5] = HTB85 osteosarcoma cell growth inhibition, synergistic combos for chromothripsis tumors, BGB or cisplatin IC20 combos (AID 1671453); details: HTB85 osteosarcoma cells, drug combinations, stronger effect = higher value;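 note: cells exposed for 96 hours before readout; 0% = vehicle DMSO and 100% = high DMSO killing control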
[6] = CRL2098 osteosarcoma cell growth inhibition, synergistic combos for chromothripsis tumors, BGB or cisplatin IC20 combos (AID 1671454); details: CRL2098 osteosarcoma cells, drug combinations, stronger effect = higher value;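 note: cells exposed for 96 h before readout; 0% = vehicle DMSO and 100% = killing by high DMSO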
[7] = HD-MB03 medulloblastoma cell growth inhibition, synergistic combos for chromothripsis tumors, BGB or cisplatin IC20 combos (AID 1671455; in the data active = inhibition above about 83%;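 note: 0% = vehicle DMSO and 100% = high DMSO as cytotoxic control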); details: HD-MB03 medulloblastoma cells, stronger effect = higher value
[8] = UWB1.289 ovarian carcinoma cell growth inhibition, synergistic combos for chromothripsis tumors, BGB or cisplatin combos (AID 1671456); details: UWB1.289 ovarian carcinoma cells, stronger effect = higher value;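 note: cells exposed to compound for four days; 0% = vehicle DMSO and 100% = killing by high DMSO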
[9] = LFS_MB_2R medulloblastoma cell growth inhibition, synergistic combos for chromothripsis tumors, cisplatin combos (AID 1671457); details: LFS_MB_2R medulloblastoma cells, stronger effect = higher value;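 note: cells exposed to compound for four days before readout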
[10] = MDA-MB-436 breast carcinoma cell growth inhibition, synergistic combos for chromothripsis tumors, BGB or cisplatin combos (AID 1671458; call rule not given here;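 note: cells exposed for 96 hours; 0% = vehicle DMSO and 100% = killing by high DMSO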); details: MDA-MB-436 breast carcinoma growth inhibition, drug combinations, stronger effect = higher value
[11] = UWB1.289_BRCA1 ovarian cancer growth, cell-based, BGB or cisplatin combinations (AID 1671459); details: UWB1.289 BRCA1 ovarian carcinoma, drug combinations, stronger effect = higher value
[12] = human astrocyte viability loss, single and combined drugs, cytotoxicity control for chromothriptic childhood tumor combination screen, cell-based, BGB or cisplatin IC20 combos (AID 1671460); details: Human astrocytes, drug combinations, stronger effect = higher value;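 note: cells exposed to compounds for 96 hours before viability readout; 0% = vehicle and 100% = killing control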
[13] = growth inhibition of BT084 medulloblastoma cells, cell-based, ICGC_MB145, cisplatin and BGB IC40 combos (AID 1671461); details: drug combinations, stronger effect = higher value;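 note: cells exposed to drugs for 96 hours; 0% = vehicle DMSO and 100% = high DMSO full killing control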
[14] = growth inhibition of RCMB18 medulloblastoma cells, cell-based, cisplatin and BGB IC40 combos (AID 1671462); details: stronger effect = higher value;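 note: cells exposed to compound for four days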
[15] = growth inhibition of CRL1545 osteosarcoma cells, cell-based, cisplatin and BGB IC20 combos (AID 1671464); details: stronger effect = higher value;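 note: cells exposed to compound for 96 hours before readout; 0% = vehicle DMSO and 100% = high DMSO killing control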
[16] = measured here: combination with BGB IC40, at 0.05 µM
[17] = measured here: with BGB IC20 combination, at 0.5 µM
[18] = measured here: with cisplatin IC20 combination, at 0.5 µM
[19] = measured here: combination with cisplatin, at 0.5 µM
[20] = measured here: combination with cisplatin, at 5 µM

## O=c1ccn(C2CC(O)C(CO)O2)c(=O)[nH]1 (stereo not drawn)
[1]; at 0.5 µM, stronger effect = higher value
  inhibition: -18.8% (inactive)
[1]; measured here: combination with BGB IC20, at 0.005 µM
  inhibition: -7.41%
[1]; measured here: combination with BGB IC40, at 0.005 µM
  inhibition: -27.4%
[1]; [16]
  inhibition: -29.5%
[1]; measured here: combination with cisplatin, at 0.5 µM, stronger effect = higher value
  inhibition: -37.9%
[1]; measured here: combination with cisplatin, at 5 µM, stronger effect = higher value
  inhibition: -35.5%
[2]; BGB combo, at 5 µM
  inhibition: -20.7%
[2]; at 0.5 µM
  inhibition: -36.9% (inactive)
[2]; cisplatin combo, at 5 µM
  inhibition: -20.7%
[2]; [17]
  inhibition: -38.7%
[2]; [18]
  inhibition: -41.3%
[2]; single agent, at 5 µM
  inhibition: -10.1%
[3]; BGB IC20 combo, at 0.005 µM
  inhibition: 4%
[3]; BGB IC40 combo, at 0.005 µM
  inhibition: -31.4%
[3]; BGB IC40 combo, at 0.05 µM
  inhibition: -22%
[3]; at 0.5 µM
  inhibition: -20.1% (inactive)
[3]; cisplatin combo, at 0.05 µM
  inhibition: -25.4%
[3]; cisplatin combo, at 0.5 µM
  inhibition: -21.2%
[3]; cisplatin combo, at 5 µM
  inhibition: -29.4%
[3]; measured here: 5 uM single agent, at 5 µM
  inhibition: -22%
[4]; at 0.5 µM
  inhibition: -29.6% (inactive)
[4]; [16]
  inhibition: -35%
[4]; [19]
  inhibition: -32.9%
[4]; [20]
  inhibition: -47.4%
[5]; at 0.5 µM
  inhibition: -20.1% (inactive)
[5]; measured here: with BGB IC20, at 0.5 µM
  inhibition: -39.5%
[5]; measured here: with BGB IC20, at 5 µM
  inhibition: -39.3%
[5]; measured here: with cisplatin IC20, at 0.5 µM
  inhibition: -5.42%
[5]; measured here: with cisplatin IC20, at 5 µM
  inhibition: -49.8%
[5]; single agent, at 5 µM
  inhibition: -26.7%
[6]; at 0.5 µM
  inhibition: -68.3% (inactive)
[6]; measured here: combination with BGB at IC20, at 0.5 µM
  inhibition: -48.5%
[6]; measured here: combination with cisplatin at IC20, at 0.5 µM
  inhibition: -72.4%
[7]; at 0.5 µM
  inhibition: -3.73% (inactive)
[7]; measured here: combo with BGB at IC20, at 0.5 µM
  inhibition: -8.35%
[7]; measured here: combo with cisplatin at IC20, at 0.5 µM
  inhibition: -4.82%
[8]; at 0.5 µM
  inhibition: 0.16% (inactive)
[8]; measured here: inhibition with BGB combination, at 0.05 µM
  inhibition: -21%
[8]; measured here: inhibition with cisplatin combination, at 0.05 µM
  inhibition: -1.45%
[9]; at 0.5 µM
  inhibition: -20.5% (inactive)
[9]; [19]
  inhibition: -18.3%
[9]; [20]
  inhibition: -78.5%
[10]; at 0.5 µM
  inhibition: -14.8% (inactive)
[10]; measured here: BGB combination, at 0.5 µM
  inhibition: -6.54%
[10]; measured here: BGB combination, at 5 µM
  inhibition: -25.5%
[10]; measured here: cisplatin combination, at 0.5 µM
  inhibition: -29.1%
[10]; measured here: cisplatin combination, at 5 µM
  inhibition: -17%
[11]; BGB combination, concentration series, at 5 µM
  inhibition: -3.77%
[11]; at 0.5 µM
  inhibition: 0.57% (inactive)
[11]; cisplatin combination, concentration series, at 5 µM
  inhibition: 10.4%
[12]; at 0.5 µM
  inhibition: 3.18% (inactive)
[12]; measured here: combo with BGB IC20, at 0.5 µM
  inhibition: -6.85%
[12]; measured here: combo with cisplatin IC20, at 0.5 µM
  inhibition: 4.49%
[13]; at 0.5 µM
  inhibition: -24.6% (inactive)
[13]; cisplatin combination, at 0.5 µM
  inhibition: -0.373%
[13]; cisplatin combination, at 5 µM
  inhibition: 1.74%
[13]; measured here: BGB IC40 combination 0.05 uM, at 0.05 µM
  inhibition: 26.6%
[13]; single agent, at 5 µM
  inhibition: -10.6%
[14]; at 0.5 µM
  inhibition: -15.4% (inactive)
[14]; cisplatin combo, at 5 µM
  inhibition: 1.69%
[14]; measured here: BGB IC40 combination, at 0.05 µM
  inhibition: 3.1%
[14]; [19]
  inhibition: 9.29%
[14]; single agent, at 5 µM
  inhibition: -204%
[15]; at 0.5 µM
  inhibition: -20.7% (inactive)
[15]; [17]
  inhibition: -5.72%
[15]; [18]
  inhibition: -31.1%
[15]; single agent, at 0.05 µM
  inhibition: -46.2%
[15]; single agent, at 5 µM
  inhibition: -14.8%
